# Assay outcomes: PubChem, National Center for Advancing Translational Sciences (NCATS)
# D1 potentiator: human D1 dopamine receptor positive modulation; HEK293 TREx D1 cells, calcium flux, dopamine EC20 potentiation; actives 0.036% (n = 360,000); potentiation, % at 10 µM; in the data active = potentiation above about 30%
# D1 ag: human D1 receptor agonism. P21728. activation, % at 2 µM. AID 504660. actives 1% (n = 360,000). HEK293 T-REx D1 cells, calcium flux, agonist mode; in the data active = activation above about 30%
#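 Inducible HEK293 T-REx D1 cells, force-coupled to calcium signalling, were plated at 4000 cells/well with tetracycline and held overnight at 30 C. After no-wash calcium dye loading, compound-evoked calcium rise over 180 s flagged agonists.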
# DRD3 agonist: agonists of human D3 dopamine receptor. P35462. D3R DiscoveRx beta-arrestin cells, luminescence, 90 min. max activation, %. actives 0.58% (n = 410,000); in the data active = max activation above about 30%
# Target sequence (P35462 whole entry, looked up): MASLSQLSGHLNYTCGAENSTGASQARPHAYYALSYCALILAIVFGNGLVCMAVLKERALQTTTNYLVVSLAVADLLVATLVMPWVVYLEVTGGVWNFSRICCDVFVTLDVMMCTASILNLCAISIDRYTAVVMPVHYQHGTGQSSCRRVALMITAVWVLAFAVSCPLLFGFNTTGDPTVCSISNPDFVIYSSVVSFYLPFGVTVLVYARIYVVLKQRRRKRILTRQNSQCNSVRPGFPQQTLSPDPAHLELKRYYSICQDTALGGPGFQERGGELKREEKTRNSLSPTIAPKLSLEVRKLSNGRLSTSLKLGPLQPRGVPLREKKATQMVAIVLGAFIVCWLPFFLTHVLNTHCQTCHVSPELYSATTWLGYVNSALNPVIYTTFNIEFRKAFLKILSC
#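 Agonist mode: compounds and dopamine controls were applied to plated cells for 90 min at 37 degrees C after an overnight attachment at 1500 cells/well. Luminescent read-out followed 30 - 60 minutes at room temperature with DiscoveRx detection reagent.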
# D1 antagonist: antagonists of human D1 dopamine receptor; HEK293 TREx D1 cells, calcium flux, dopamine EC80; stronger effect = lower value; activity change, negative = inhibition, % at 10 µM; actives 3.2% (n = 360,000); in the data active = activity change below about -30%
#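 Tetracycline-induced HEK293 Trex D1 cells, force-coupled to calcium, dye-loaded; compounds added and read 180 s, then EC80 dopamine added and calcium flux tracked kinetically another 180 s.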
# DRD3 antagonist: D3 dopamine receptor (human) antagonism; P35462; D3R cells, DiscoveRx beta-arrestin luminescence, antagonist mode; stronger effect = lower value; actives 2.5% (n = 360,000); max response, negative = inhibition, %; in the data active = max response below about -50%; inconclusive = no clear call, values can overlap the other calls
#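 Cells plated overnight at 1500 cells/well, then exposed to library compounds with dopamine controls for 90 minutes at 37 degrees C. DiscoveRx reagent added for 30–60 minutes at room temperature; luminescence read, quantitative HTS format.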
# A number is an active result; i = inactive; ? = inconclusive; nt = no result shown; ! = not confirmed by another sample. In the library only some 6% were active in any assay of this set; here they are far more common.
SMILES,D1 potentiator,D1 ag,DRD3 agonist,D1 antagonist,DRD3 antagonist
CCC1CCCCN1CCCNC(=O)c1cn(CC(C)C)c(=O)c2cc(OC)c(OC)cc12 (stereo not given),i,i,i,nt,-68
COc1ccc(Cn2c(C)nc3ccc([N+](=O)[O-])cc3c2=O)cc1,i,i,i,-30,i
CCc1nc2ccc(C(=O)NCCN3CCNC3=O)cn2c1N(C)CCC(C)C,nt,nt,i,nt,?
Cc1ccc(OCCCCn2cnc3ccccc32)cc1,i,i,i,-37,i
C=C(C)C(=O)Oc1ccc(N=Nc2ccc(C)cc2)ccc1=O,nt,nt,i,nt,i
Cc1ccc(S(=O)(=O)NCC(=O)OCCOc2cccc(Cl)c2)cc1,40,i,i,i,i
Cc1ccccc1NS(=O)(=O)c1ccc(C(=O)NCC(c2ccco2)N(C)C)cc1 (stereo not given),i,i,i,i,-57.3
CCOC(=O)Cn1c(C2CC(=O)N(c3ccc(C)cc3)C2)nc2ccccc21 (stereo not given),i,i,i,-45.7,nt
C[C@H](O)[C@@H]1C(=O)N2CCc3ccc(N4CCN(C)CC4)cc3[C@@H]2C[C@@H]1N(C)C(=O)c1ccco1,nt,nt,i,nt,i
COc1ccc(C(=O)CC(=O)C(=O)Nc2c(C)cccc2C)cc1,i,i,i,i,i
O=C1CN2C(=N1)N(Cc1ccccc1)c1ccccc12,i,i,i,-87.3,i
CCOC(=O)c1cc(-c2ccccc2)n(CCCC(=O)Nc2cccc(Cl)c2C)c1C,i,i,i,-67.6,nt
COc1ccc(NC(=O)CCCN2C(=O)COc3ccc(C)cc32)cc1OC,i,i,i,-46,nt
CCOC(=O)c1ccc(Nc2nnc(C(C)(C)C)c(=O)[nH]2)cc1,i,i,i,-56,i
CCOC(=O)Cn1c(=O)oc2cc(S(=O)(=O)Nc3ccccc3F)ccc21,i,i,i,i,nt
COc1cc(CNC(=O)c2cnc3c(-c4cccc(C)c4)c(C)nn3c2C)cc(OC)c1OC,i,i,i,i,nt
COc1ccc(C(=O)Nc2cccc(-c3nc4cccnc4s3)c2C)c(OC)c1,i,i,i,i,nt
COCCN(C(=O)C1CCN(C(=O)c2ccccc2C)CC1)c1c(N)n(CC(C)C)c(=O)[nH]c1=O,nt,i,i,i,i
COC(=O)c1cc(Nc2cc(C)c3ccc(O)cc3n2)cc(C(=O)OC)c1,i,i,i,i,i
Cc1cc(C)n(-c2nc3cc(Cl)ccc3nc2Nc2ccc(CC(=O)O)cc2)n1,i,i,i,i,nt
COc1ccc(C)cc1NC(=O)c1cc(S(=O)(=O)N2CCN(c3cccc(C)c3C)CC2)ccc1F,i,i,i,i,nt
Fc1ccc(Nc2ncnc3onc(-c4cccc(Cl)c4)c23)c(F)c1,i,i,i,-45,nt
COc1ccc(-c2cc(C(F)F)n3ncc(C(=O)Nc4cc(C)on4)c3n2)cc1,i,i,i,-38,i
COCCn1c(SCC(=O)c2c(N)n(C3CC3)c(=O)[nH]c2=O)nc2ccccc21,i,i,i,-41,i
O=C(CN1CCCC1)Nc1ccc(Br)cc1,i,i,i,i,i
SMILES,D1 potentiator,D1 ag,DRD3 agonist,D1 antagonist,DRD3 antagonist
COCCN(Cc1cc2cccc(C)c2[nH]c1=O)C(=O)c1ccccc1,i,i,i,i,i
CCN1CCC[C@H]1CNC(=O)c1c(O)c(Cl)cc(Cl)c1OC,i,i,i,i,-117
CC(NS(=O)(=O)c1ccc2c(c1)CCN2C(=O)CCCC(=O)O)c1ccccc1 (stereo not given),i,i,i,i,nt
COc1ccc(OC)c(NC(=O)c2cnc(N3CCCCC3)c3ccccc23)c1,i,i,i,i,nt
CCC(=O)N1CCc2cc(Br)cc(S(=O)(=O)N3CCCCC3CC)c21 (stereo not given),i,i,i,i,i
O=C(CNCc1ccc(Cl)cc1)Nc1ccc(C(=O)N2CCCCC2)cc1,i,i,i,i,i
COc1ccccc1CNC(=O)c1ccc(CS(=O)(=O)c2ccc(C)cc2)o1,i,i,i,-50,i
CC1=CN2C(=N)/C(=C\c3cn(CCCOc4ccccc4)c4ccccc34)C(=O)N=C2S1,i,31,i,i,i
Cc1ccc(C)c(S(=O)(=O)N2CCN(C(=O)Cc3c(F)cccc3Cl)CC2)c1,i,i,i,i,i
COc1ccc(-c2csc(C(C)(NC(C)=O)c3ccc(OC)cc3)n2)cc1 (stereo not given),nt,nt,i,nt,-51
Cc1c(Cl)sn(-c2ccc(Cl)cc2)c1=O,i,i,i,i,-52
COc1ccc(NS(=O)(=O)c2cnc(N)nc2)cc1Cl,i,i,i,i,nt
CCOC(=O)c1cc2cc(OC)ccc2n1C1CCN(CCc2ccccc2)CC1,nt,nt,i,nt,-109
O=C(Nc1cccc([N+](=O)[O-])c1)c1cc2ccccc2cc1O,i,i,i,-42,i
Cc1ccc(NC(=O)CCN2CCCCC2)cc1,i,i,i,i,i
COc1ccc(CNC(=O)COC(=O)/C=C/c2ccc(Cl)cc2)cc1,i,i,i,i,i
CCN(CC)CCCCCC(=O)Nc1ccccc1C(=O)Nc1ccccc1,i,i,i,i,i
CCC(C)NC(=O)C1c2ccccc2C(=O)N1Cc1cc(OC)ccc1OC (stereo not given),i,i,i,i,i
CN1CCN(c2ccc(CNS(=O)(=O)c3ccccc3)cc2)CC1,i,i,i,-35,i
CCOC(=O)c1c(C)[nH]c(C)c1S(=O)(=O)N(C)CC(=O)NCc1cccc(Br)c1,i,i,i,-35.9!,i
Cc1ccc(C2=NS(=O)(=O)N(C)C(C(=O)NCc3ccccc3)=C2)cc1,i,i,i,-46.9,i
Cc1nc2ccccc2c2oc(C(=O)N3CC(C)CC(C)C3)cc12 (stereo not given),i,i,i,i,i
COC(=O)c1ccc(N2CC3CNC(=O)C2(C(=O)OC)N3C)cc1 (stereo not given),nt,nt,i,nt,i
Cc1cc2c(cc1S(=O)(=O)Nc1cccc(C(F)(F)F)c1)OCCN2C,i,i,i,i,nt
O=C(c1ccc(OC2CCN(CCc3ccccc3)CC2)cc1)N1CCC(CO)CC1,i,i,i,-44.4,i
Cc1cccc(C(=O)NC2CC3CCC(C2)N3C)c1 (stereo not given),i,i,i,i,i
COc1ccccc1C(=O)NCCC(=O)Nc1cccc(S(=O)(=O)N2CCCC2)c1,i,i,i,i,i
O=C(O)c1ccc(CNCc2ccccc2Cl)s1,i,i,i,i,nt
CCCc1ccc(-c2cc(C(=O)N3CCN(c4ccccn4)CC3)c3ccccc3n2)cc1,i,i,44,i,i
